# PubChem BioAssay (NCATS)
# Values without a mark were called inactive. Records with an inconclusive call do not appear. Entries that show only a call come without a potency. Active and inactive are the calls of the source. Calls come from the whole dose curve; as a rule, active = well fitted curve in the direction sought with a large enough effect; inconclusive = small, poorly fitted or top-dose-only effect, or another doubt; inactive = no such curve, though single readings can be large; an effect the other way counts as inactive or inconclusive. *1 amine or outer side, *2 acyl side, *3 side chain or, on linkers, in order; H or OH if unused. Where a SMILES comes first, the peptide text is derived from it. Bridges are numbered along the chain shown (N, C = ends). [ ]: non-standard residue; d: D form. The star is where a group is joined. ξ: configuration not given here. X10 = NC1=NCCC(C(N[*:1])C(=O)[*:2])N1; ΔAla(3-NHCONH2) = NC(=O)NC=C(N)C(=O)O; ξβ3hOrn = NCCCC(N)CC(=O)*; Dap = NC[CH](N)C(=O)O
# Experiments:
# [1] = qHTS assay for measurement of the activity of small molecule inhibitors on Zika virus induced Caspase-3 activity in human iPSC derived neural progenitor cells (hNPCs) (AID 1224857); note: nearly all actives have a fitted effect of over 65% in size
# How it was run: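 Percent inhibition of virus-induced caspase-3/7 luminescence (Caspase-Glo), scaled between uninfected cells and Zika-infected cells. hNPCs received compound 1 hr before ZIKV at 2 FFU/cell, with 6 hours infection at 37 C.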
# [2] = qHTS assay for measurement of the activity of small molecule inhibitors on Zika virus induced Caspase-3 activity in human astrocytoma cells (AID 1224859)
# How it was run: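 Luminescent caspase-3/7 read-out (30 min reagent, room temperature) in human SNB-19 cells infected 6 h with ZIKV (2 FFU/cell) after 1 h compound pre-incubation; Data were normalised to uninfected and infected wells.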
# [3] = NS1 protein of Zika virus - qHTS assay to identify small molecule inhibitors in human HEK 293 cells (AID 1347053); note: nearly all actives have a fitted effect of over 55% in size; note: potency is the fitted concentration of half-maximal effect; for activity change, negative = inhibition: series mostly up to about 46 µM
# How it was run: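 HEK 293 cells pretreated with compound for 1 h, then infected with ZIKV MR766 (MOI 0.5) for 24 h at 37 C. NS1 detected by TR-FRET with two anti-NS1 antibodies; normalized to uninfected (0%) and infected (100%) wells.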
# [4] = qHTS of pediatric cancer cell lines to identify multiple opportunities for drug repurposing: Primary screen for TC32 cells (AID 1347089); note: nearly all actives have a fitted effect of over 60% in size; note: potency is the fitted concentration of half-maximal effect
# How it was run: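 Luminescent ATP read-out (CellTiter-Glo) of metabolically active TC32 cells after 48 h exposure. Concentration-response curves came from 11-point (MIPE, 0.78 nM–46 µM) or 8-point (NPC, 0.59 nM–46 µM) primary titrations; follow-up used 11 points.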
# [5] = qHTS of pediatric cancer cell lines to identify multiple opportunities for drug repurposing: Primary screen for DAOY cells (AID 1347090); note: nearly all actives have a fitted effect of over 55% in size; note: potency is the fitted concentration of half-maximal effect; for activity change, negative = cytotoxic: series mostly up to about 46 µM
# How it was run: (§1)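 Eight- or eleven-point concentration series, 48 h treatment at 37 degrees C in growth media; readout CellTiter-Glo luminescence. Potency and efficacy were taken from the concentration-response curves.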
# [6] = qHTS of pediatric cancer cell lines to identify multiple opportunities for drug repurposing: Primary screen for SJ-GBM2 cells (AID 1347091); note: potency is the fitted concentration of half-maximal effect
# How it was run: as §1
# [7] = qHTS of pediatric cancer cell lines to identify multiple opportunities for drug repurposing: Primary screen for A673 cells (AID 1347092); note: nearly all actives have a fitted effect of over 45% in size; note: potency is the fitted concentration of half-maximal effect
# How it was run: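 Cell viability of A673 measured by CellTiter-Glo ATP luminescence after 48 hours compound exposure. Dilution series spanned 0.78 nM to 46 µM (MIPE, 11-point) or 0.59 nM to 46 µM (NPC, 8-point); bortezomib 2.3 uM positive control.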
SMILES,Potency [1],outcome [2],Potency [3],Potency [4],Potency [5],Potency [6],Potency [7],"activity change, negative = inhibition [1]","activity change, negative = inhibition [2]","activity change, negative = inhibition [3]","activity change, negative = cytotoxic [4]","activity change, negative = cytotoxic [5]","activity change, negative = cytotoxic [6]","activity change, negative = cytotoxic [7]"
N#Cc1cc(NC(=O)C(=O)O)c(Cl)c(NC(=O)C(=O)O)c1,inactive,inactive,inactive,inactive,inactive,inactive,inactive,,,,,,,
Cc1coc2ccccc2c1=O,inactive,inactive,inactive,inactive,inactive,inactive,inactive,,,,,,,
CC(=O)/C=C/C=C1/C2CCC(C2)C1(C)C (configuration not stated),inactive,inactive,inactive,inactive,inactive,inactive,inactive,,,,,,,
O=c1[nH]c2ccccc2c(=O)n1CCCl,inactive,inactive,inactive,inactive,inactive,inactive,inactive,,,,,,,
N#CC1(c2ccc(F)cc2)CCC(=O)CC1,inactive,inactive,inactive,inactive,inactive,inactive,inactive,,,,,,,
CCOC(=O)C(=O)c1csc(NC=O)n1,inactive,inactive,inactive,inactive,inactive,inactive,inactive,,,,,,,
CC(=O)[C@H]1CC[C@H]2[C@@H]3C=CC4=CC(=O)CC[C@@]4(C)[C@@H]3CC[C@]12C,inactive,inactive,inactive,inactive,inactive,inactive,inactive,,,,,,,
CC(C)(C)NCC(O)COc1ccccc1OCC1CCCO1 (configuration not stated),inactive,inactive,inactive,inactive,inactive,inactive,inactive,,,,,,,
CN1Cc2cc(C(=O)N3CCC(C4CCNCC4)CC3)ccc2NC(CC(=O)O)C1=O (configuration not stated),inactive,inactive,inactive,inactive,inactive,inactive,inactive,,,,,,,
O=[N+]([O-])c1nccn1CO[C@@H](CO)[C@H](O)CO,inactive,inactive,inactive,inactive,inactive,inactive,inactive,,,,,,,
O=[N+]([O-])c1cncn1CCN1CCOCC1,inactive,inactive,inactive,inactive,inactive,inactive,inactive,,,,,,,
NC(=O)NC1N=C([O][Al])NC1=O (configuration not stated),inactive,inactive,inactive,inactive,inactive,inactive,inactive,,,,,,,
O=C(OCCN1CCOCC1)c1cccnc1Nc1cccc(C(F)(F)F)c1,inactive,inactive,inactive,inactive,inactive,inactive,inactive,,,,,,,
O=C(C1CCCCC1)N1CC(=O)N2CCCc3ccccc3C2C1 (configuration not stated),inactive,inactive,inactive,inactive,inactive,inactive,inactive,,,,,,,
CN1CC[C@H](c2c(O)cc(O)c3c(=O)cc(-c4ccccc4Cl)oc23)[C@H](O)C1,inactive,inactive,1.58 µM (active),592 nM (active),531 nM (active),106 nM (active),106 nM (active),,,,,,,
CC(NN)c1ccccc1 (configuration not stated),inactive,inactive,inactive,inactive,inactive,inactive,inactive,,,,,,,
NCCCC(N)CC(=O)NCC1NC(=O)C(CO)NC(=O)C(N)CNC(=O)C(C2CCN=C(N)N2)NC(=O)C(=CNC(N)=O)NC1=O (stereo not drawn) (H-[Dap]S[Dap](ξβ3hOrn)[ΔAla(3-NHCONH2)][X10]; lactam 1-C; configuration not given here),,,,,,,,2.09% [at 0.568 µM],-8.34% [at 0.568 µM],1.27% [at 0.593 µM],5.9% [at 0.594 µM],6.38% [at 0.597 µM],34.8% [at 0.597 µM],-4.68% [at 0.597 µM]
O=C(O)C(=O)Nc1cccc(-c2nn[nH]n2)c1,inactive,inactive,inactive,inactive,inactive,inactive,inactive,,,,,,,
CCN1CCN(C(=O)N[C@@H](C(=O)N[C@@H]2C(=O)N3[C@@H]2SC(C)(C)[C@H]3C(=O)O)c2ccccc2)C(=O)C1=O,inactive,inactive,inactive,inactive,inactive,inactive,inactive,,,,,,,
CC(C)C[C@@H]1[C@H](c2ccccc2)OC(=O)N1CCCN1CCCCCC1,inactive,inactive,inactive,inactive,inactive,inactive,inactive,,,,,,,
CCCc1c2oc(C(=O)O)cc(=O)c2cc2c(=O)cc(C(=O)O)n(CC)c12,inactive,inactive,inactive,inactive,inactive,inactive,inactive,,,,,,,
CCOC(=O)c1ccc(O)c(O)c1,inactive,inactive,inactive,inactive,inactive,inactive,inactive,,,,,,,
CCOC(=O)[C@H](CCc1ccccc1)N[C@@H](C)C(=O)N(CC(=O)O)C1Cc2ccccc2C1,inactive,inactive,inactive,inactive,inactive,inactive,inactive,,,,,,,
C[C@H]1C[C@@H]2[C@H]([C@@H](O)C[C@@]3(C)[C@H]2CC[C@]3(O)C(=O)CO)[C@@]2(C)C=CC(=O)C=C12,inactive,inactive,inactive,inactive,inactive,inactive,inactive,,,,,,,
O=C(O)c1ccc(OCCN2CCCCC2)cc1,inactive,inactive,inactive,inactive,inactive,inactive,inactive,,,,,,,
Nc1ncnc2c1ncn2Cc1c(F)cccc1Cl,inactive,inactive,inactive,inactive,inactive,inactive,inactive,,,,,,,
